Most compounds without a hit are left out; they make up all but 4.7% or so of the library.
D1 antagonist: Antagonist of Human D 1 Dopamine Receptor: qHTS. D(1A) dopamine receptor (Homo sapiens), P21728. HEK293 TREx D1 cells, calcium flux, dopamine EC80; stronger effect = lower value. activity change, negative = inhibition, % at 10 µM. hit rate 3.2% among 360,000. AID 504652, 2011; in the data active = activity change below about -30%; also: % is scaled to controls: 0 for no effect and ±100 for the full control effect
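Compound effects on dopamine-evoked calcium signalling were measured in tetracycline-induced HEK293 Trex D1 cells. Dopamine at EC80 followed a 180 s compound pre-read, and fluorescence was tracked kinetically for 180 s more.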
TRHR PAM: qHTS for Small Molecule Agonists and Allosteric Enhancers of Human TRH Receptor: Primary Screen for Enhancers; AID 493056, 2011; Thyrotropin-releasing hormone receptor (Homo sapiens), P34981; enhancement, % at 2 µM; hit rate 0.66% among 360,000; TRHR cells, fluo-8 calcium fluorescence, EC20 TRH enhancement; in the data active = enhancement above about 30%; also: 0% is about no effect
Target sequence (P34981 whole entry, looked up): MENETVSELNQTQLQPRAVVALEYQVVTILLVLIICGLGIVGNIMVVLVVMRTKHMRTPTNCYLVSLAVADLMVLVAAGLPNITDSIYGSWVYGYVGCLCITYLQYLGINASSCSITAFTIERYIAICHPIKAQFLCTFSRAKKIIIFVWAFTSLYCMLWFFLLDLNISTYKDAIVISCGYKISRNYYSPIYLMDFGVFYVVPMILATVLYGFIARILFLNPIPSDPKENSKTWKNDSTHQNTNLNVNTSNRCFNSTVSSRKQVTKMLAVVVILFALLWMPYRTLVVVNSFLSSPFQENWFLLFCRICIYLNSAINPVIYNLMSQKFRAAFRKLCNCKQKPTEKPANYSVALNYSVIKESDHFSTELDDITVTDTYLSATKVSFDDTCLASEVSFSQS
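Enhancer read-out: after compound pinning and an initial kinetic agonist-mode read, an EC20 of TRH (10 nM final) was injected and fluo-8 calcium signal (Ex 480/Em 530) followed at 1 s/cycle for 100 cycles in TRHR-expressing cells.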
D1 agonist: Allosteric Agonists of the Human D1 Dopamine Receptor: qHTS; hit rate 1% among 360,000; HEK293 T-REx D1 cells, calcium flux, agonist mode; activation, % at 2 µM; D(1A) dopamine receptor (Homo sapiens), P21728; also: 0% is about no effect
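Agonism was scored from calcium flux recorded over 180 s (1 read/s) after pintool compound addition, following a 10-cycle baseline. Cells were inducible force-coupled HEK293 TREx D1, plated overnight at 30 C and loaded with no-wash calcium dye.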
TRHR agonist: qHTS for Small Molecule Agonists and Allosteric Enhancers of Human TRH Receptor: Primary Screen for Agonists. Thyrotropin-releasing hormone receptor (Homo sapiens), P34981. TRHR cells, calcium flux fluo-8, FDSS agonist mode. activation, % at 2 µM. hit rate 0.18% among 360,000. AID 493084, 2011; also: 0% is about no effect
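Fluo-8-loaded TRHR cells; 10 s baseline, compound added, kinetic Ca2+ fluorescence read 1/s, agonist mode.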
D1 potentiator: Potentiators of Human D1 Dopamine Receptor: qHTS | potentiation, % at 10 µM | HEK293 TREx D1 cells, calcium flux, dopamine EC20 potentiation | hit rate 0.036% among 360,000 | AID 504651, 2011 | D(1A) dopamine receptor (Homo sapiens), P21728; in the data active = potentiation above about 30%; also: 0% is about no effect
An asterisk follows results filed as active; . = no result given; ! = a repeat was not active. Rule as the data show it, unless noted: active = activation above about 30%; inactive = the rest.

SMILES	D1 antagonist	TRHR PAM	D1 agonist	TRHR agonist	D1 potentiator
COc1ccc(NC(=O)Cn2cnc3ccc(S(=O)(=O)N4CCC(C)CC4)cc3c2=O)c(OC)c1	-7.9	-4.3	1.2	-3.0	-0.6
CCC(C)NCCOCCOc1ccc(Cl)c(C)c1C (configuration not stated)	-4.5	7.5	33.9*	1.8	-3.4
Nc1nc2ccc(N3CCOCC3)cc2s1	-33.8*	0.8	1.4	-0.3	-3.0
COC(=O)c1ccc(COc2cc(O)c3c(c2)OC(C)(C)CC3=O)cc1	-34.7*	3.4	18.1	-0.4	6.0
COc1ccc(OCC(=O)Nc2ccc(S(=O)(=O)N3CCOCC3)cc2)cc1	-17.6	2.5	2.7	0.3	0.3
CCCCCCCCCCOC(=O)C[N+](C)(C)C/C=C(/C)Cl	-4.2	1.0	54.8*	-0.3	-3.0
COc1ccc(C)cc1Nc1n[n+](C)c(-c2ccc(O)cc2O)s1	-30.1*	12.6	0.3	0.2	-7.1
CCOC(=O)c1c(NC(=O)c2noc3c2CC(C(C)(C)C)CC3)sc2c1CCCC2 (configuration not stated)	-8.0	11.8	2.1	2.0	1.6
CC1=C(c2ccc(F)cc2)S(=O)(=O)NC1=NCc1ccccc1Cl	2.2	6.1	13.0	-0.6	-2.9
CCCNC(=O)Cn1c(=O)/c(=C\c2ccc(-c3ccc([N+](=O)[O-])cc3)o2)s/c1=C\C(=O)C(C)(C)C	-83.4*	-20.9	283.4*	98.0*	-7.0
Oc1ccc(Cl)cc1CNCc1ccc(Cl)nc1	.	3.3	41.6*	3.1	-1.6
Cc1cc(C)c(NC(=O)CSc2ccc(-c3cccnc3)nn2)c(C)c1	22.6	-3.1	-3.3	0.0	0.8
COC(=O)c1c(C)oc(C)c1S(=O)(=O)NCC1CC1	-5.2	1.8	3.5	-1.3	-10.6
CCCCc1cc(=O)oc2c(CN3CCCC3)c(O)c(Cl)cc12	-33.0*	6.2	3.8	0.0	0.5
COc1cccc(CNc2nc3c(-c4ccccc4)nnn3c3ccccc23)c1	-22.6	29.6	1.0	-2.0	-5.0
CC(C)(Oc1ccc(Cl)cc1)C(=O)NC1CCN(Cc2ccccc2)CC1	-51.2*	-1.6	8.3	-0.1	-4.7
CCOC(=O)c1nc(-c2ccccc2)oc1N(C)C	-11.4	30.1*	0.5	-0.4	-2.9
COc1cc(C(=O)NC(=S)NNC(=O)c2ccc3c(c2)OCO3)cc(OC)c1OC	-20.5	3.3	3.7	1.2	8.5
Cc1ccc(NS(=O)(=O)c2cc(C(=O)N(C)C)ccc2C)cc1C	-36.6*	17.3	0.0	0.1	4.5
O=C(NC(NNc1ccc([N+](=O)[O-])cc1)(C(F)(F)F)C(F)(F)F)c1ccc(F)cc1	-16.5	-3.3	26.7	1.7	-11.5
NC(=O)c1ccsc1NC(=O)COC(=O)Cc1ccsc1	-38.6*	-8.5	9.9	0.7	-8.0
Cc1cccc(-c2noc(CN(C3CCCCC3)S(=O)(=O)c3ccc(F)cc3)n2)c1	-8.9	12.8	14.8	2.9	-1.1
CCOc1cc(C(=O)NCCN2C(=O)S/C(=C\c3cccnc3)C2=O)cc(OCC)c1OCC	-48.9*	4.8	4.0	-1.3	-4.7
O=C(N/N=C/c1cc([N+](=O)[O-])ccc1Cl)c1cc(-c2ccccc2)nc2ccccc12	-47.5*	-7.8	0.6	0.4	-7.9
COc1ccc(C(=O)N(Cc2cc(OC)c(OC)c(OC)c2)CC2CCCO2)cc1 (configuration not stated)	0.4	-4.3	-0.9	0.5	2.8
Cc1ccc(NC(=O)Nc2cccc([N+](=O)[O-])c2)cc1F	-57.0*	-1.0	31.8*	1.7	-5.7
CC(C)c1cc(-c2nc(-c3ccc(Cl)cc3)no2)n[nH]1	-38.1*	0.5	1.4	0.7	-5.5
CC(=O)c1cccc(NC(=O)COC(=O)c2ccc(S(C)(=O)=O)c([N+](=O)[O-])c2)c1	-33.9*	-3.2	1.9	0.3	-0.3
Cc1ccc(NC(=O)NNC(=O)COc2ccc3ccccc3c2)cc1	2.1	-2.1	0.5	0.3	-4.6
Cn1c(=O)[nH]c2cc(-c3noc(-c4ccc(Br)cc4)n3)ccc21	6.9	9.6	1.5	0.1	0.1

High-throughput results deposited in PubChem BioAssay by National Center for Advancing Translational Sciences (NCATS).
